Shiga toxin inh: A qHTS for Small Molecule Inhibitors of Shiga Toxin | Vero cells, Shiga toxin protein synthesis inhibition reporter | 290,000 compounds, 9.2% hits | inhibition, % at 38.7 µM | AID 2315, 2010; in the data active = inhibition mostly above about 28%, no sharp cut-off; inactive = mostly below about 43%; also: 0% is about no effect
AmpC inh no detg: qHTS Inhibitors of AmpC Beta-Lactamase (assay without detergent). AmpC nitrocefin hydrolysis, absorbance 480 nm, 0.0001% Triton. Potency, µM (doses to about 57.1 µM), inactives show at the highest dose activity change, negative = inhibition, usual class: inhibitors. 330,000 compounds, 0.52% hits. AID 485341, 2010;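 also: potency is read from the fitted curve at half-maximal effect; plate controls were no compound for no effect and no enzyme for full effect; nearly all actives have a fitted effect of over 20% in size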
Target sequence (P00811 whole entry, looked up): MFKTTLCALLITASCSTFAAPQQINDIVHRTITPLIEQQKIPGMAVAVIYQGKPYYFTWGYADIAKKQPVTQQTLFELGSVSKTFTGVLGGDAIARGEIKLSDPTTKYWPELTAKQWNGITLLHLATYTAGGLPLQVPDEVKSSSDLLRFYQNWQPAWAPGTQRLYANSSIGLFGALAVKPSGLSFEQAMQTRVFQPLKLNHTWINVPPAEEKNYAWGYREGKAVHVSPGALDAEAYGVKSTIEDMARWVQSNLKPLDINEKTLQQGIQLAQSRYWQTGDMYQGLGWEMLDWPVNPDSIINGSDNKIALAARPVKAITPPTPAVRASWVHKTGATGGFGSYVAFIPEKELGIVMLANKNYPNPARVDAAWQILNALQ
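20 mM phosphate pH 7.0 + 0.01% (detergent screen) or 0.0001% Triton X-100; 5.3 nM AmpC reagent; cpd preinc 15 min RT; nitrocefin (800 uM stock) to start; A480 q20 s × 4 min; Activity was normalised to no-enzyme and no-compound control wells.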
AmpC inh detg: qHTS Inhibitors of AmpC Beta-Lactamase (assay with detergent); AmpC hydrolysis of nitrocefin, absorbance 480 nm, 0.01% Triton; 370,000 compounds, 0.041% hits; P00811; Potency, µM (series often up to 114 µM), for inactives: top-dose activity change, negative = inhibition, most hits filed as inhibitors;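 also: potency is read from the fitted curve at half-maximal effect; 0% = no-compound wells and -100% = no-enzyme wells; nearly all actives have a fitted effect of over 25% in size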
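AmpC (5.3 nM in the dispensed reagent) in 20 mM phosphate pH 7.0 with 0.01% (detergent screen) or 0.0001% Triton X-100 was preincubated with compounds for 15 min at room temperature. Nitrocefin was then added from an 800 uM solution, and hydrolysis was followed at 480 nm.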
NS1 inh: qHTS Assay for Inhibitors of Influenza NS1 Protein Function; Potency, µM (series often up to 46.1 µM), without a hit: at the highest dose activity, positive = more growth; 270,000 compounds, 0.4% hits; AID 2326, 2010; calls by dose curve; also: potency is read from the fitted curve at half-maximal effect; actives are rising curves; nearly all actives have a fitted effect of over 50% in size
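Recovery from NS1-induced slow growth read by OD600 in budding yeast switched to galactose assay medium (pH 6.0, -URA) at 1:100 dilution. Compound 23 nl per well; the matching strain lacking NS1 serves as control.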
Cycloheximide cs: Cycloheximide Counterscreen for Small Molecule Inhibitors of Shiga Toxin. cell reporter, cycloheximide protein synthesis inhibition counterscreen. max response, %. 300,000 compounds, 12% hits; in the data active = max response mostly above about 13%, no sharp cut-off; inactive = mostly below about 14%; also: read at 38.3 µM for the half of the compounds with a filed dose; 0% is about no effect
* marks the source's active call; other numbers are inactive results; ? = inconclusive; / = no result given. This is one part of a sample in which hits are shown more often than they occur. Unless noted, calls follow the shape of the dose curve; as a rule, active = well fitted curve in the direction sought with a large enough effect; inconclusive = small, poorly fitted or top-dose-only effect, or another doubt; inactive = no such curve, though single readings can be large; an effect the other way counts as inactive or inconclusive.

SMILES	Shiga toxin inh	AmpC inh no detg	AmpC inh detg	NS1 inh	Cycloheximide cs
O=C(Nc1nc2c(s1)CCc1ccccc1-2)c1cccs1	94*	-39%	-5%	-3%	41*
COc1ccc(-c2cc(C(C)=O)c(C)n2CCC(=O)NCc2ccccc2OC)cc1	/	/	3%	/	/
CCC(=O)Nc1nc(C)c(-c2csc(Nc3cccc(C(=O)O)c3)n2)s1	12	-20%	-12%	/	11
Cc1cc(C(=O)NCc2cccnc2)no1	-8	-11%	-11%	3%	-2
O=C(CSc1nnc(NC(=O)c2ccccc2[N+](=O)[O-])s1)NCc1ccco1	-3	-9%	-11%	8%	1
Cc1ccc(N/C=C/C(=O)c2cccs2)cc1C	32	-17%	-10%	/	31*
COC(=O)c1cccnc1	21	/	/	/	-5
COc1ccc(NC(=O)C=C(C)C)cc1Cl	102*	/	3%	-53%	29*
O=C(COC(=O)c1cccnc1Cl)c1ccccc1	71*	-14%	-8%	-28%	47*
O=C(N/C(=C/c1ccc(Br)cc1)c1nc2ccccc2[nH]1)c1ccco1	51*	-28%	4%	6%	15*
Cc1nc(NC(=O)c2ccc(Cl)cc2)sc1-c1csc(Nc2cccc(F)c2)n1	109	?	-13%	10%	24*
O=C(Nc1nnc(SCC(=O)N2CCCCC2)s1)c1ccccc1F	30	-10%	-4%	-17%	18
COC(=O)c1sccc1NC(=O)Nc1cc(C)cc(C)c1	80*	-49%	1%	2%	47*
O=C(Nc1cccc(F)c1)Nc1ccc(Cl)cn1	38*	-35%	-12%	-9%	24*
COc1cccc(C(=O)C2CN(c3ccccc3)CC2c2ccc(Cl)cc2)c1 (stereo not drawn)	53	?	-5%	-3%	23*
CC1CN=C(NCc2ccccc2)S1 (stereo not drawn)	21	-17%	?	-2%	16*
COc1ccc(-c2nc3ccccc3nc2-c2ccc(OC)cc2)cc1	-2	40%	?	-15%	-4
O=C(c1cc2ccccc2c(=O)o1)N1CCCCCC1	141*	-19%	-2%	17%	71*
O=S(=O)(c1ccc2c(c1)OCCO2)N1CCN(S(=O)(=O)c2ccc(F)cc2F)CC1	1	/	/	/	-2
Nc1cc(N)cc(-c2nc3ccccc3[nH]2)c1	13	-4%	-1%	6%	23*
C/C(=N\NC(=O)c1cccc(N/N=C(\C)c2ccccc2)c1)c1ccccc1	144*	-18%	2%	20%	72*
COC(=O)c1sccc1NC(=O)Nc1ccc(F)cc1	20	-34%	2%	-33%	30*
CN(C)c1ccc(NC(=S)c2ccc3ccccc3n2)cc1	113*	-43%	-10%	-4%	32*
COc1ccccc1NC(=O)c1ccc2ccccc2c1	68*	/	/	/	54*
COc1ccccc1N1CCN(c2cc(C)nc3c(-c4ccc(Cl)cc4)c(C)nn23)CC1	/	/	5%	/	/
SMILES	Shiga toxin inh	AmpC inh no detg	AmpC inh detg	NS1 inh	Cycloheximide cs
CC(=O)Nc1ccc(NC(=O)c2c([N+](=O)[O-])cnn2C)cc1	/	-19%	3%	-4%	3
C/C(=N\NC(=O)c1cccc(N/N=C(\C)c2ccc([N+](=O)[O-])cc2)c1)c1ccc([N+](=O)[O-])cc1	39*	-30%	-13%	5%	17*
O=C(Nc1cc(Cl)cc(Cl)c1)c1coc(=O)c(Br)c1	39*	-50%	4%	0%	24*
CCOc1ccc2nc(N3C(=O)/C(=C/c4ccc(Cl)cc4)NC3=S)sc2c1	2	-13%	0%	2%	13*
CCC(C)(C)c1ccc(OC(=O)c2cccnc2Cl)cc1	124*	15%	?	-20%	38*
COc1cc(C(=O)N/N=C/c2ccc(OC(=O)c3cccc(C)c3)c(OC)c2)ccc1O	-20	-16%	0%	5%	-2
Cc1ccc(-n2ncc3c(NCCCOC(C)C)ncnc32)c(C)c1	75	-1%	-1%	-11%	-3
COCc1ccc(C(=O)N2CCCC(N(C)CCc3ccc(OC)c(OC)c3)C2)s1 (stereo not drawn)	-41	14%	-1%	-1%	-1
Cc1ccc(S(=O)(=O)c2nnn3c2nc(N2CCOCC2)c2ccccc23)c(C)c1	-4	69%	0%	11%	-1
COc1ccc2c(c1)CCc1c(C(=O)Nc3ccc(C#N)cc3)noc1-2	/	/	23%	/	/
COc1ccccc1N1CCN(CCCNC(=O)C2CCCN(c3ncnc4c3nc3n4CCCCC3)C2)CC1 (stereo not drawn)	8	171%	-4%	-7%	-3
